Data taken from PubChem BioAssay (NCI).
Compounds without any hit were thinned out: in the full panel of roughly 79,000, 15% have a hit. A number with no mark means an inactive call. Calls of active or inactive are those of the source. Rule as the data show it: active = growth inhibition above about 70%; inactive = the rest.

assay: NCI Yeast Anticancer Drug Screen. Data for the sgs1 mgt1 strain (AID 161);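 also: 0% = growth of cultures given vehicle only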; conditions: S. cerevisiae sgs1 mgt1 strain, at 50.0 µM, hits give high values
Protocol: Growth inhibition of yeast strains with defined genetic alterations is measured as a screen for potential anti-cancer activity. Selected strains with alterations in DNA damage repair or cell cycle control were exposed to compounds and growth inhibition was measured relative to vehicle treated controls. The strain used in this assay is sgs1 mgt1

For `CC1(C)C2CCC1(CS(=O)(=O)O)C(=O)C2` (stereo not given), which growth inhibition is on record?
The growth inhibition was -12.4%.

Which growth inhibition does the source give for `COC(=O)/C=C\C(C#N)(C#N)N=Cc1ccsc1` here?
The growth inhibition was 79.8% (active).

Which growth inhibition does the source give for `CCn1c2c(c3ccccc3c1=O)C(=O)c1ccccc1-2` here?
The growth inhibition was 16.8%.

With `CCC/C(Cl)=N/OC(=O)Nc1cccc(F)c1` as the compound, how does the growth inhibition read?
Its growth inhibition is 90.8% (active).

With `C=C(C)C(=O)OC1CC2(C)OC(=CC2=O)C(C)CC2OC(=O)C(=C)C12` (stereo not given) as the compound, how does the growth inhibition read?
Its growth inhibition is 29%.

Which growth inhibition does the source give for `CC1=C2NCN(C)N=C2C(C#N)(C#N)C1(C#N)C#N` here?
The growth inhibition was -15.3%.

With `COc1cc([C@H]2OC[C@H]3[C@@H]2CO[C@@H]3c2cc(OC)c3c(c2)OCO3)cc(OC)c1OC` as the compound, how does the growth inhibition read?
The growth inhibition was 1.25%.

For `Cc1ccc(/C=N/Nc2cnccn2)s1`, which growth inhibition is on record?
The growth inhibition was -30.9%.

Which growth inhibition does the source give for `NC1N=C(c2ccc(Cl)cc2)C2=C(N1)c1ccccc1CC2` (stereo not given) here?
The growth inhibition was -0.75%.

With `O=c1c2ccccc2nc(-c2ccccc2)n1/N=C/c1ccccc1[N+](=O)[O-]` as the compound, how does the growth inhibition read?
Its growth inhibition is 26.8%.

Which growth inhibition does the source give for `CCOC(=O)c1cc(C)nc2c1c(=O)n(-c1ccccc1)c(=O)n2CCCCN1CCN(c2ncccn2)CC1` here?
The growth inhibition was 12.2%.

For `COc1ccc2nc(NC(=O)/C(C#N)=C/c3ccccc3)sc2c1`, which growth inhibition is on record?
Its growth inhibition is 44.6%.

With `N#Cc1nc(-c2cccc(-c3nc(C#N)c(N)o3)n2)oc1N` as the compound, how does the growth inhibition read?
The growth inhibition was -18.1%.

For `O=C(/C=C/c1ccccc1)Nc1ccccc1`, which growth inhibition is on record?
Its growth inhibition is 6.35%.

For `Cc1nc(-[n+]2nc(-c3ccccc3)nn2-c2ccccc2)sc1C`, which growth inhibition is on record?
Its growth inhibition is -18.9%.

With `O=C(/C=C(\[O-])c1ccccc1)CCCCCCC(=O)/C=C(\[O-])c1ccccc1.O=C(/C=C(\[O-])c1ccccc1)CCCCCCC(=O)/C=C(\[O-])c1ccccc1.O=C(/C=C(\[O-])c1ccccc1)CCCCCCC(=O)/C=C(\[O-])c1ccccc1.[La+3].[La+3]` as the compound, how does the growth inhibition read?
The growth inhibition was 5.5%.

For `COc1cc2c(cc1-c1coc3cc(O)ccc3c1=O)OCO2`, which growth inhibition is on record?
The growth inhibition was -15.6%.

With `COc1ccc(N=C(C)C(C)=Nc2ccc(OC)cc2)cc1` as the compound, how does the growth inhibition read?
The growth inhibition was -15.1%.

With `C=CCNC1=C2C[C@@H](C)C[C@@H](OC)[C@@H](OC(=O)CCCN)[C@H](C)/C=C(\C)[C@@H](OC(N)=O)[C@H](OC)/C=C\C=C(/C)C(=O)NC(=CC1=O)C2=O` as the compound, how does the growth inhibition read?
Its growth inhibition is 14.2%.

Which growth inhibition does the source give for `CC(C)Cc1ccc(C(C)C(=O)O)cc1` (stereo not given) here?
Its growth inhibition is -4.5%.

For `Cc1ccc(-c2noc(C)n2)cc1`, which growth inhibition is on record?
Its growth inhibition is -2.75%.

Which growth inhibition does the source give for `O=C1NC(N/N=C\C(O)C(O)C(O)C(O)CO)=N/C1=C\c1ccc(Cl)cc1` (stereo not given) here?
The growth inhibition was 25.8%.

Which growth inhibition does the source give for `CC1CC(=O)N(N(C)C)C2(C#N)C(=O)N=C(N)C12C#N` (stereo not given) here?
Its growth inhibition is -16.1%.

Which growth inhibition does the source give for `Clc1c(Cl)c(Cl)c2nn(C3CCCO3)nc2c1Cl` (stereo not given) here?
The growth inhibition was -5.9%.

For `N#C/C=C1\C=CC(O)C(O)C1OC1OC(CO)C(O)C(O)C1O` (stereo not given), which growth inhibition is on record?
Its growth inhibition is 37.9%.

For `CCCCCCSC[C@H](OC(C)=O)[C@@H](OC(C)=O)[C@@H](OC(C)=O)[C@@H](COC(C)=O)OC(C)=O`, which growth inhibition is on record?
The growth inhibition was 2.65%.

With `CC(C)C1OC(N)=C(C#N)C1(C#N)C#N` (stereo not given) as the compound, how does the growth inhibition read?
Its growth inhibition is -7.35%.

With `Cc1ccc(/C=N/Nc2ccccn2)s1` as the compound, how does the growth inhibition read?
Its growth inhibition is -2%.

For `Cc1ccc(/C=C2/N=C(N/N=C\c3ccccc3)NC2=O)cc1`, which growth inhibition is on record?
The growth inhibition was -19.4%.

For `CC(C)(C)c1cc(C2COC(=O)COCCOCC(=O)OCCOCCO2)cc(C(C)(C)C)c1O` (stereo not given), which growth inhibition is on record?
Its growth inhibition is -10.4%.

For `O=C1NC(N/N=C\c2ccccc2)=N/C1=C/c1ccccc1`, which growth inhibition is on record?
Its growth inhibition is -0.1%.

For `CCOc1cc2c(cc1O)C=C[C@@H]1[C@@H]2CC[C@]2(C)[C@@H](O)CC[C@@H]12`, which growth inhibition is on record?
The growth inhibition was 53.8%.

With `C[C@@H]1C[C@@H]2OC(=O)[C@]3(C)[C@H]2[C@@H](OC3(C)O)[C@]2(C)C(=O)C=C[C@@H]12` (stereo not given in full) as the compound, how does the growth inhibition read?
The growth inhibition was -40.4%.

Which growth inhibition does the source give for `COc1cc(Oc2c(C)c(Cl)c(OC)c(Cl)c2OC)c2c(c1Cl)COC2=O` here?
Its growth inhibition is 15.6%.

Which growth inhibition does the source give for `NC(Cc1ccc(S(=O)(=O)O)cc1)C(=O)NC(Cc1ccc(S(=O)(=O)O)cc1)C(=O)NC(Cc1ccc(S(=O)(=O)O)cc1)C(=O)NC(Cc1ccc(S(=O)(=O)O)cc1)C(=O)O` (stereo not given) here?
Its growth inhibition is 5.2%.

With `CC1OC(Oc2c(-c3cc(O)c(O)c(O)c3)oc3cc(O)cc(O)c3c2=O)C(O)C(O)C1O` (stereo not given) as the compound, how does the growth inhibition read?
Its growth inhibition is -8%.

With `C[C@@H]1C[C@](O)([C@@H](C)Cl)C(=O)O[C@@H]2CCN3CC=C(COC(=O)[C@]1(C)O)[C@H]23` as the compound, how does the growth inhibition read?
Its growth inhibition is -7.95%.

With `CCC(C)C1(O)OC2CC3(C)OC(=CC3=O)/C(C)=C\C3OC(=O)C1(C)C32` (stereo not given) as the compound, how does the growth inhibition read?
Its growth inhibition is 37.5%.

Which growth inhibition does the source give for `COC(=O)C(=O)C(C(=O)C(=O)Nc1nc2ccc(C)cc2s1)c1nc2ccc([N+](=O)[O-])cc2[nH]c1=O` (stereo not given) here?
The growth inhibition was 22.1%.

For `CCCCCC(O)(CCCCC)CCCCCCCCC1=C(O)c2ccccc2C(=O)C1=O`, which growth inhibition is on record?
The growth inhibition was -0.15%.
